Screens as filed in PubChem.
Hits are enriched below; roughly 19% of the tested compounds scored in any of these assays.
HT1080 IDH1KD tx – HT-1080 IDH1 knockdown cell toxicity (counter line) | HT-1080 IDH1 knockdown viability, ATP luminescence, 48 h | 360,000 compounds, 2% hits | AID 686971 | Potency, µM (series often up to 46.1 µM), for inactives: top-dose activity, negative = toxicity, usual class: cytotoxic;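 also: potency is read from the fitted curve at half-maximal effect; 0% = DMSO wells and -100% = cell-free medium wells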
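HT-1080-IDH1KD cells (IDH1 knocked down), 750/well in RPMI with 5% FBS, treated with compound 48 h at 37 degrees C. Viability by CellTiter-Glo luminescence, normalised to DMSO and no-cell wells; concentration-response curves classed.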
DT40 TDP1 no CPT – qHTS for Inhibitors of human tyrosyl-DNA phosphodiesterase 1 (TDP1): qHTS in cells in absence of CPT. Potency, µM (top dose mostly 46.2 µM), inactives show at the top dose activity change, negative = growth inhibition, actives largely listed as inhibitors. DT40 Tdp1-/- hTDP1 cells, no CPT, ATP luminescence, 48 h. AID 686978, 2013. 420,000 compounds, 15% hits; also: potency is read from the fitted curve at half-maximal effect; nearly all actives have a fitted effect of over 55% in size
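Luminescent ATP content (CellTiter-Glo) served as the growth readout. Knockout chicken DT40 cells expressing human TDP1 were exposed to compounds without camptothecin for a minimum 48 hr at 37 °C.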
IL1B secr inh – inflammasome signaling inhibition, IL-1 beta readout; THP-1 LPS/ATP IL-1B secretion, AlphaLISA, 16 h; active compounds read low; activity change, % at 57.5 µM; 360,000 compounds, 4.7% hits; in the data active = activity change below about -50%; inconclusive = mostly about -30% to -49%
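Secreted IL-1B measured by AlphaLISA bead assay after 16 h compound exposure of THP-1 cells; compounds (final up to 57.5 uM) added 1 h before LPS (250 ng/mL) and ATP (1.25 mM) stimulation; lower signal means less secretion.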
DT40 TDP1 CPT – growth inhibition of DT40 Tdp1-/-;hTDP1 cells with camptothecin (screen for TDP1 inhibitors) | 420,000 compounds, 12% hits | chicken DT40 Tdp1-/-;hTDP1 cells + 20 nM CPT, ATP luminescence, 48 h | Potency, µM (doses to about 46.2 µM), for the others: at the highest dose activity change, negative = growth inhibition, hits mostly inhibitors; also: potency is read from the fitted curve at half-maximal effect; nearly all actives have a fitted effect of over 55% in size
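Chicken DT40 Tdp1-/- cells complemented with human TDP1, 400 cells/well, exposed to compounds plus 20 nM camptothecin for at least 48 h at 37 C; viability read as ATP content by CellTiter-Glo luminescence.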
uPA generation – blocks generation of uPA at the cell surface; AID 540303; 330,000 compounds, 0.31% hits; cell surface uPA generation assay, qHTS; Potency, µM (top dose mostly 38.3 µM), inactives show at the highest dose activity change, negative = inhibition, actives largely listed as inhibitors; active = well fitted inhibition curve with a large enough effect; inconclusive = small, poorly fitted or top-dose-only effect; inactive = no such curve, though single readings can be large or run the other way; tested in mouse RAW 264.7 cells; also: potency is read from the fitted curve at half-maximal effect; nearly all actives have a fitted effect of over 55% in size
HT1080NT lethal – kills 2HG-producing HT-1080-NT fibrosarcoma cells. HT-1080-NT fibrosarcoma viability, CellTiter-Glo ATP luminescence, 48 h. Potency, µM (doses to about 46.1 µM), for inactives: at the top dose activity, negative = less viability, most hits filed as cytotoxic. 360,000 compounds, 1.6% hits. AID 686970;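 also: NT is the 2HG producing partner of a matched IDH1 knockdown line; potency is read from the fitted curve at half-maximal effect; 0% = DMSO-treated cells and -100% = media-only wells without cells; nearly all actives have a fitted effect of over 55% in size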
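A 48-hour cytotoxicity screen used HT-1080-NT cells plated 2 hours before compound delivery. ATP-based CellTiter-Glo luminescence measured viability, normalized to DMSO and no-cell controls.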
Starred values were filed as active, the others as inactive; ? = inconclusive; · = no result shown; [ ] = dose if it differs, or a comment. Unless noted, calls follow the shape of the dose curve; as a rule, active = well fitted curve in the direction sought with a large enough effect; inconclusive = small, poorly fitted or top-dose-only effect, or another doubt; inactive = no such curve, though single readings can be large; an effect the other way counts as inactive or inconclusive. Unless noted, % is scaled to controls: 0 for no effect and ±100 for the full control effect.

SMILES | HT1080 IDH1KD tx | DT40 TDP1 no CPT | IL1B secr inh | DT40 TDP1 CPT | uPA generation | HT1080NT lethal
COc1cccc(CNC(=O)c2ccc(NC(=O)N3CCCCc4ccccc43)cc2)c1 | · | 21µM* | · | ? | · | ·
CCn1c(CNC(=O)c2ccc(OC)cc2)nnc1SCC(=O)Nc1ccccc1 | · | -11% | · | 12% | · | ·
CCCS(=O)(=O)NC(=O)C1(C)CCN(C(=O)COc2ccccc2)C1 (centres undefined) | 10% | 12% | 2 | 3% | · | 3%
c1ccc(COc2cccc(-c3cc4nc(NCCCn5ccnc5)ccn4n3)c2)cc1 | 23µM* | 15µM* | -1 | ? | · | 16µM*
CCN(CCO)Cc1csc2ccc(Cl)cc12 | 17% | 3% | 13 | 0% | 0% | 17%
CC1(C(=O)NS(=O)(=O)c2ccc(Cl)cc2)CCN1C(=O)C1(c2ccc(Cl)cc2)CCC1 (centres undefined) | -18% | ? | 26 | 21µM* | · | -22%
COc1ccccc1CNc1ncnc2ccc(-c3ccc(N(C)C)cc3)cc12 | · | 13µM* | · | 16µM* | · | ·
CO[C@H]1[C@H](NC(=O)c2ccncc2)c2ccccc2C12CCN(C(=O)c1ccoc1)CC2 | · | 4% | · | 17%[9.04 µM] | · | ·
Cc1nnc(NC(=O)C(=O)c2cc(C)n(-c3ccc(C)c(C)c3)c2C)s1 | · | -22% | · | -26% | · | ·
CC(C)(C)N1CC(C(=O)Nc2ccc(C#N)cc2)CC1=O (centres undefined) | -3% | -13% | 18 | -8% | -3% | -14%
Cc1ccc(OCC(=O)Nc2ccc(S(=O)(=O)N(Cc3ccccc3)c3ccccc3)cc2)cc1 | · | 4.6µM* | · | 18µM* | · | ·
CC(=O)c1ccc(C(=O)N(CCCN(C)C)c2nc3c(C)c(C)ccc3s2)cc1 | · | 23µM* | · | 18µM* | · | ·
O=C(Nc1ccccc1F)c1nc(S(=O)(=O)Cc2ccccc2F)ncc1Cl | · | 0.92µM* | · | 1.3µM* | · | ·
O=C1c2ccccc2NC(c2ccc(O)c(O)c2)N1c1ccccc1Cl (centres undefined) | -5% | ? | 36 | -19% | -30% | -2%
COc1cc(C(=O)OCC(=O)N2CCC(Cc3ccccc3)CC2)cc(OC)c1OC | 8% | 16µM* | -15 | ? | 3% | 5%
C/C(=N\NC(=O)c1cccc(N/N=C(\C)c2ccccc2)c1)c1ccccc1 | ? | ? | 0 | -1% | -6% | ?
COc1ccc(C(=O)Nc2ccccc2)cc1NC(=O)c1ccc([N+](=O)[O-])cc1 | -13% | ? | -63* | -27% | -4% | 0%
O=C(CN1CCSC1=O)Nc1ccc(N2CCOCC2)cc1 | 7% | -19% | 2 | 0% | 0% | 5%
O=C(NCc1nc2ccccc2[nH]1)c1ccc(Cl)c(S(=O)(=O)N2CCCC2)c1 | 6% | ? | 45 | -27% | 10% | 5%
Cc1nnc2ccc(-c3ccc(NC(=O)c4ccco4)cc3)nn12 | -2% | ? | 0 | ? | 11% | 0%
Cc1ccc(S(=O)(=O)N2CCCC2CNC(=O)C(=O)Nc2ccc(F)cc2)cc1 (centres undefined) | ? | 16µM* | -8 | 21µM* | ? | -9%
O=C(NCc1cccs1)c1ccc(CSc2nc3cccnc3n2Cc2ccccc2)cc1 | · | 15µM* | · | ? | · | ·
COC(=O)COc1cccc2c(=O)n(CC(=O)N3CCC(C)CC3)ccc12 | 3% | -4% | -61* | 3% | -1% | 17%
CC(C)=CCCC(C)CN1CCC(N2CCC(C(=O)NC(C)C)CC2)CC1 (centres undefined) | -8% | 16µM* | -25 | 23µM* | ? | -3%
O=C(c1ccc(N2C(=O)CCC2=O)cc1)N1CCCSC1=Nc1ccccc1 | 0% | ? | 27 | -8% | · | 10%
SMILES | HT1080 IDH1KD tx | DT40 TDP1 no CPT | IL1B secr inh | DT40 TDP1 CPT | uPA generation | HT1080NT lethal
CC1(C(=O)NS(=O)(=O)c2cccs2)CCN1C(=O)c1ccco1 (centres undefined) | 11% | 3% | -9 | 8% | · | 2%
O=S(=O)(Nc1ccc(-c2ccc(N3CCCCCC3)nn2)cc1)c1cccc(C(F)(F)F)c1 | · | ? | · | 15µM* | · | ·
C=CCSc1nc2c(c(=O)[nH]c(=O)n2C)n1C(C)C | -2% | -26% | 21 | -7% | -11% | -8%
O=C(Nc1ccncc1)Nc1cccc(C(F)(F)F)c1 | -9% | 15µM* | -2 | ? | ? | 7%
COc1ccc(-c2ccc(S(=O)(=O)NCC3CCCO3)cc2)cc1 (centres undefined) | -19% | ? | 5 | 6% | -8% | -21%
CC(C)(C)c1ccc2cccc(F)c2n1 | 18% | 2% | 42 | -21% | · | 18%
Cc1nn(Cc2ccc(Cl)c(Cl)c2)c(C)c1NC(=O)c1sc2ccccc2c1Cl | ? | 15µM* | -9 | ? | 2% | -20%
O=C(Nc1ccc(OC(F)(F)F)cc1)c1cc2ccccn2n1 | · | ? | · | -29% | · | ·
CN(Cc1ccccc1)C(=O)Cn1c(=O)c2cccn2c2ccc(F)cc21 | · | 6.5µM* | · | 23µM* | · | ·
COCC(=O)N1CCc2cc(OC)c(OC)cc2C1COc1ccc2c(C)cc(=O)oc2c1 (centres undefined) | · | ? | · | -27% | · | ·
Cc1cc(C)cc(NC(=O)CCc2nc3sc4c(c3c(=O)[nH]2)CCCC4)c1 | -13% | 10µM* | -4 | 4.6µM* | 0% | -14%
CO[C@H]1[C@H](NC(=O)C(C)C)c2ccccc2C12CCN(Cc1c(C)nn(C)c1Cl)CC2 | · | -12% | · | 5% | · | ·
Cc1cc(NC(=O)C2CCCC2)n(-c2nc3ccccc3[nH]2)n1 | 4µM* | ? | -16 | 18µM* | · | 7.9µM*
CCCOc1ccc(/C=C2/C(=O)ON=C2C)cc1OCC | -3% | ? | -27 | ? | -6% | 4%
